In PubChem BioAssay (NCI):
This is part of a sample that, as a whole, favours compounds with a hit. Of some 83,000 tested, about 20% had one in any assay.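 Note: values are percent growth. 100 is the growth of untreated cells, values between 100 and 0 indicate rising inhibition; between -100 and 0 indicates cell death.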 Active and inactive are the calls of the source. Rule for the calls: active = growth percent below 10; inactive = the rest.

system: MDA-MB-468 breast; experiment: NCI-60 one-dose screen, 48 h (100 = growth as untreated, 0 = no growth, -100 = all killed); conditions: 10 µM unless noted

Row | SMILES | growth
1 | COc1cc2c(cc1OCCCOC1=C=C=C(c3ccc4c(c3)c3cc(-c5ccc(OCCCOc6cc7c(cc6OC)C(=O)N6CCC[C@H]6C=N7)cc5)ccc3n4S(=O)(=O)c3ccc(C)cc3)C=C1)N=C[C@@H]1CCCN1C2=O | -17% (active)
2 | COc1ccc(Oc2[nH]n(C3=Nc4ccccc4Sc4ccccc43)c(=O)c2C#N)cc1 | 98.5% (inactive)
3 | CC1Cc2c(Cl)ncnc2N(C)c2ccc(Cl)cc21 (centres undefined) | -35.8% (active)
4 | COc1cc(/C=C/C(=O)c2cc(OC)c(OC)c(OC)c2)ccc1Oc1nc(NCCO)nc(N2CCOCC2)n1 | -20.8% (active)
5 | CN1C(=O)N(C)C2C1NN=c1s/c(=C\c3ccc(F)cc3)c(=O)n12 (centres undefined) | -11.4% (active)
6 | Cc1csc2ccc(Cl)cc12 | 96.8% (inactive)
7 | O=c1[nH]c(CCl)nc2c1cnn2-c1ccccc1 | 96.6% (inactive)
8 | CCOC(=O)Cn1c(-c2nonc2NC(=O)c2ccccc2F)nc2ccccc21 | 76% (inactive)
9 | C=CCSc1nc2ccccc2cc1/C=N/O | 82% (inactive)
10 | Fc1cccc(Oc2ccc(Nc3ncnc4ccc(OCCCN5CCOCC5)cc34)cc2Cl)c1 | -14.1% (active)
11 | CCN(CC)c1ccc(/C=N/NC(=O)C[N+](C)(C)C)cc1 | 112% (inactive)
12 | COc1ccc(\C=N/N=C(N)/C(N)=N\N=C/c2ccc(OC)cc2)cc1 | 95.7% (inactive)
13 | CCOC(=O)c1ccc(NC(=O)Nc2ncc(Cl)cc2Cl)cc1 | 95.1% (inactive)
14 | COC(=O)c1c2c(c[n+]([O-])c1C)C(=O)C=C(NCc1ccccc1)C2=O | -74.9% (active)
